# Most compounds without a hit are left out; they make up all but 11% or so of the library.
# USP30 block – inhibitors of human USP30 deubiquitinase; inhibition, % at 25 µM; actives 5.3% (n = 47,000); Ubiquitin carboxyl-terminal hydrolase 30 (Homo sapiens), Q70CQ3; purified USP30, Ub-rhodamine cleavage fluorescence; AID 1645860, 2021
# USP28 inh – inhibitors of human USP28 deubiquitinase. purified USP28, Ub-rhodamine cleavage fluorescence, 30 min. Ubiquitin carboxyl-terminal hydrolase 28 (Homo sapiens), Q96RU2. actives 3% (n = 47,000). inhibition, % at 25 µM
# USP17 block – inhibitors of human USP17 deubiquitinase; actives 6.5% (n = 47,000); Ubiquitin carboxyl-terminal hydrolase 17-like protein 5 (Homo sapiens), A8MUK1; inhibition, % at 50 µM; purified USP17, Ub-rhodamine cleavage fluorescence, 3 h
# OTUD3 inh – inhibitors of human OTUD3 deubiquitinase; OTU domain-containing protein 3 (Homo sapiens), Q5T2D3; actives 0.7% (n = 47,000); purified OTUD3, Ub-rhodamine fluorescence, 2 h; inhibition, % at 25 µM; AID 1645858, 2021
# Target sequence (Q5T2D3 whole entry, looked up, the tested form may be a part): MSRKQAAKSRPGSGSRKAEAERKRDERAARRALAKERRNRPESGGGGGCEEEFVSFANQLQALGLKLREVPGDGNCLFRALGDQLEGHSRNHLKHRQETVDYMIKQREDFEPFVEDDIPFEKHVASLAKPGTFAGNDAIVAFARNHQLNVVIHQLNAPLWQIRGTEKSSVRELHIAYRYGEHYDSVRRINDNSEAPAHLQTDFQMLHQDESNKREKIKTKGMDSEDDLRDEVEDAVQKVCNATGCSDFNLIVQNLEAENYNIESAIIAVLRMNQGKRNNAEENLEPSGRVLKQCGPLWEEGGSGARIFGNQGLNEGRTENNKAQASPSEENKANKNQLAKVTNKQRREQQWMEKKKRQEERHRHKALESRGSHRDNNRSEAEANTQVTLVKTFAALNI
# Active calls of the source: *; . = not tested or not shown. No stated cut-off is given here; in the data, active means inhibition above about 30%; inactive means the rest.
SMILES,USP30 block,USP28 inh,USP17 block,OTUD3 inh
O=C(N[C@H](CO)Cc1ccccc1)c1nc(-c2ccc3[nH]ccc3c2)no1,-32.9,-3.6,-11.7,-6.3
CSc1nnc(COc2cccc3ccc(C)nc23)n1C,15.4,15.1,8.1,6.8
Nc1ccccc1SCc1noc(-c2cccs2)n1,-11.1,72.6*,-7.8,-1.3
COc1cc2c(=O)c(C(=O)c3ccc(F)cc3)cn(CC(=O)Nc3ccc4c(c3)OCCO4)c2cc1OC,-65.3,0.0,37.3*,-2.5
COc1cccc(CNC(=O)CCC2=NS(=O)(=O)c3ccccc3N2)c1,17.3,-1.4,15.3,12.6
Cc1c(C)c2ccc(OCC(=O)NCc3ccccn3)c(C)c2oc1=O,46.0*,15.5,39.9*,7.4
O=C(Nc1cc2c3c(c1)CC(=O)N3CCC2)c1ccc(F)cc1,-29.1,9.1,-2.5,-4.3
CS(=O)(=O)c1ccc(C(=O)N2CC[C@H]3COC(=O)N[C@@H]3C2)cc1,13.0,5.7,7.7,9.7
COc1cccc(N2CCN(c3ccc4nnc(CCC(=O)NC5CCCC5)n4n3)CC2)c1,19.8,6.7,21.9,6.0
O=C(Cn1c(=O)n(CC(=O)NC2CCCC2)c(=O)c2ccccc21)Nc1ccc(Br)cc1,41.3*,24.0,37.8*,12.3
Cc1onc(-c2ccccc2)c1C(=O)Nc1ccc(CC(=O)O)cc1,20.4,7.6,11.0,3.3
COc1ccc(-c2nc(-c3nnn(Cc4ccc(F)cc4)c3C)no2)c(OC)c1,66.1*,39.8*,33.8*,27.1
CCCCCCCc1cc(O)cc(O)c1,20.4,76.7*,4.8,6.2
COc1ccc(NC(=O)Cn2c(=O)n(CC(=O)NCc3ccc(C)cc3)c(=O)c3sccc32)cc1OC,75.3*,70.4*,71.3*,31.6*
CCc1ccc(NC(=O)Cn2c(=O)n(-c3ccc(CC(=O)NCc4ccco4)cc3)c(=O)c3ccccc32)cc1,-22.4,0.3,47.4*,0.4
Cc1cc(NC(=O)CSc2nc3c(cnn3-c3ccc(F)cc3)c(=O)[nH]2)no1,21.2,-1.2,1.6,19.2
Clc1ccc2oc(-c3cccs3)nc2c1,10.0,3.9,5.3,-2.2
O=C(COC(=O)c1ccc2ccccc2n1)Nc1ccc(F)cc1,-427.3,-121.2,-172.7,-96.0
O=C(Nc1ccc(Cl)cn1)c1ccn(COc2ccccc2)n1,15.8,11.8,14.7,13.9
CC(NC(=O)[C@H](C)NC(=O)C1CCN(C(=O)[C@H](Cc2ccccc2)NC(=O)OC(C)(C)C)CC1)c1ccccc1 (stereo partly drawn),6.2,5.8,-2.6,5.5
O=C(NCc1ccco1)c1cc(F)cc2c1OCOC2,-95.3,-3.5,-26.5,-4.3
O=C(c1ccc(Cn2c(=O)[nH]c3ccccc3c2=O)cc1)N1CCN(Cc2ccc3c(c2)OCO3)CC1,25.5,18.3,32.8*,0.4
CCN1C[C@@H]2C[C@]2(c2ccccc2OC)C(=O)c2ncccc21,-53.7,0.9,65.0*,-20.0
Clc1cccc(Cc2cnc(Nc3ccccc3)s2)c1Cl,-4.8,2.7,-5.0,5.6
CC(C)CCNC(=O)c1cccc(-c2cnc(NC3CCCCC3)nc2)c1,32.0*,17.0,15.2,19.5
COc1cccc(Nc2cc(C(=O)Nc3ccccc3)ccn2)c1,9.6,0.7,36.1*,-9.7
O=C(Cc1nc(-c2ccccc2)n[nH]1)Nc1cccc(F)c1,30.1*,20.7,12.4,9.8
Cc1ccccc1OCc1nc2c3cnn(C)c3ncn2n1,35.1*,15.0,17.4,9.0
Cc1ccc(C(=O)Nc2ccc(OC(F)(F)F)cc2)c(=O)[nH]1,-31.0,-12.9,24.9,-9.1
